# Reference: PubChem BioAssay (NCATS)
# Several values for one entry are separate records, joined by “and”; a condition that tells them apart may be missing. Identical values can stand only once. Records with an inconclusive call do not appear. Activity calls are given as the source filed them. Unless noted, calls follow the shape of the dose curve; as a rule, active = well fitted curve in the direction sought with a large enough effect; inconclusive = small, poorly fitted or top-dose-only effect, or another doubt; inactive = no such curve, though single readings can be large; an effect the other way counts as inactive or inconclusive.
# How the values were obtained:
# [1] = target: Cytochrome P450 3A4 (Homo sapiens) (UniProt P08684); assay: qHTS Assay for Inhibitors and Substrates of Cytochrome P450 3A4 (AID 884); also: nearly all actives have a fitted effect of over 50% in size; also: potency is read from the fitted curve at half-maximal effect
# Cytochrome P450 3A4 (Homo sapiens), sequence (P08684 whole entry, looked up): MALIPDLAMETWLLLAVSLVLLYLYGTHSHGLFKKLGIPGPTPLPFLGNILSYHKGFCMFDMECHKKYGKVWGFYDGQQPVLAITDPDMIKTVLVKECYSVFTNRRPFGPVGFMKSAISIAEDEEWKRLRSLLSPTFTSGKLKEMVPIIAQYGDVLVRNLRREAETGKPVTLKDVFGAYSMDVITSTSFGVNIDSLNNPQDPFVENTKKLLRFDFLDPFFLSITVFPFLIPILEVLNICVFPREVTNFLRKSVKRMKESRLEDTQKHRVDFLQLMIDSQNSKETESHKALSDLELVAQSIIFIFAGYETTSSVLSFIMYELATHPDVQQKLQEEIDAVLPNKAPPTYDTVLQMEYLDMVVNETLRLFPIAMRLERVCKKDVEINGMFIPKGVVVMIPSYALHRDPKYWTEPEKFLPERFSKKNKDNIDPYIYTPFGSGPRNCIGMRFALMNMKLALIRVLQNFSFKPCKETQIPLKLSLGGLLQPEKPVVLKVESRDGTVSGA
# How it was run: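 Luminescent readout of luciferin produced by CYP3A4 (20 nM) dealkylation of Luciferin-PPXE, 25 uM (its KM). NADPH-driven reaction ran 60 min at RT after 10 min compound preincubation; data scaled to 57 uM ketoconazole as 100% inhibition.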
# [2] = target: Estrogen receptor (Homo sapiens) (UniProt P03372); assay: qHTS assay for small molecule antagonists of estrogen receptor alpha signaling (AID 588513; active = well fitted curve in the direction sought with a large enough effect in the signal ratio, with a control signal flat, not every such curve was filed as active; the % refers to the signal ratio; also: % is scaled to controls: 0 for no effect and ±100 for the full control effect)
# Estrogen receptor (Homo sapiens), sequence (P03372 whole entry, looked up): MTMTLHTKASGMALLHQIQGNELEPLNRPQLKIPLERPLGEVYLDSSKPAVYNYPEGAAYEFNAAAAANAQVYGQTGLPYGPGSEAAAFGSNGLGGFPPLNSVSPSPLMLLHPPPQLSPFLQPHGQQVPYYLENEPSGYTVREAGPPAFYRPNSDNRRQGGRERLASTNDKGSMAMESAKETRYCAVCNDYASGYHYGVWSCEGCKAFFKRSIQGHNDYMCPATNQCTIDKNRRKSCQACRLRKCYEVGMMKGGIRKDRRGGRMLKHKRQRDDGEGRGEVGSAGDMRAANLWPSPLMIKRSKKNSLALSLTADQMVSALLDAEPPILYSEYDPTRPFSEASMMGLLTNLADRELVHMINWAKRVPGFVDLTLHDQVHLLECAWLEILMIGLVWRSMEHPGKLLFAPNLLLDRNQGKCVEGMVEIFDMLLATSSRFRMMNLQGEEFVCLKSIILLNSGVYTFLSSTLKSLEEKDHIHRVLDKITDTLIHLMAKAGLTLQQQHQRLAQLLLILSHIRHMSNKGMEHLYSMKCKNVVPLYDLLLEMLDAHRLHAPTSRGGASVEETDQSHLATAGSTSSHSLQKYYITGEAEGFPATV
# How it was run: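 Fluorescence from CCF4 substrate after 2 h at room temperature gave reporter activity; cells had been exposed to compound and 0.5nM 17-beta-estradiol for 18 h at 37 C. Hill-equation fitting yielded IC50 and maximal response.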
# [3] = target: Estrogen receptor (Homo sapiens) (UniProt P03372); assay: qHTS assay for small molecule agonists of estrogen receptor alpha signaling (AID 588514; calls by dose curve;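 also: 0% = vehicle only and 100% = reference agonist; nearly all actives have a fitted effect of over 70% in size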)
# How it was run: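 Read-out: CCF4 fluorescence from a beta-lactamase reporter in ER-alpha-UAS-bla HEK 293 cells after 18 hrs of compound exposure at 37 C. Normalized to 20 nM 17-beta-estradiol (100%) and DMSO (0%).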
# [4] = target: Glucocorticoid receptor (Homo sapiens) (UniProt P04150); assay: qHTS assay for small molecule agonists of glucocorticoid receptor signaling (AID 588532; active = well fitted curve in the direction sought with a large enough effect in the signal ratio, with a control signal flat; the % refers to the signal ratio;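 also: 100% = dexamethasone at 0.1 µM and 0% = DMSO only wells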); details: HeLa MMTV-bla, beta-lactamase ratio, agonist, 18 h; activation: stronger effect = higher value, percent of dexamethasone control, DMSO zero
# Glucocorticoid receptor (Homo sapiens), sequence (P04150 whole entry, looked up): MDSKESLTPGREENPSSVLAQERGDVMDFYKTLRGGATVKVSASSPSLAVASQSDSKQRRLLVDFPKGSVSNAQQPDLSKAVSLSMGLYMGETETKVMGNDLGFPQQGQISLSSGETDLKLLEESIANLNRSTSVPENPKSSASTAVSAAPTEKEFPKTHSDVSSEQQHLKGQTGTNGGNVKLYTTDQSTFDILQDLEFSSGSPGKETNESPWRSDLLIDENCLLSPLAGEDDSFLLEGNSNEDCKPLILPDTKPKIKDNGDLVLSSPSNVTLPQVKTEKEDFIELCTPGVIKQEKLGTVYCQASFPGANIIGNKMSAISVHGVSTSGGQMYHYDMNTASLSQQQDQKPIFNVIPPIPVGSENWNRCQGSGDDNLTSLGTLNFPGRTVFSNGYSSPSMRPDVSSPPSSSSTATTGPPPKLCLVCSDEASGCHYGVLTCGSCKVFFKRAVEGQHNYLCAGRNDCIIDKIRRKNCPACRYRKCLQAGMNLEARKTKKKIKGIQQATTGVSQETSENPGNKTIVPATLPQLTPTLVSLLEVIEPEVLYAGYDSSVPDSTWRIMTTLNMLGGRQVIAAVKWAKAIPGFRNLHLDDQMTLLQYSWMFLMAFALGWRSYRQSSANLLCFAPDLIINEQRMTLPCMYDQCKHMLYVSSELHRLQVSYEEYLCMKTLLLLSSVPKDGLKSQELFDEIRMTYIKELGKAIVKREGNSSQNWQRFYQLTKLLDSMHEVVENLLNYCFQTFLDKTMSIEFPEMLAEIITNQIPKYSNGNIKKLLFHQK
# How it was run: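 MMTV-bla HeLa beta-lactamase reporter cells in 1% charcoal/dextran FBS medium, compounds up to 92 uM for 18 h at 37 C, CCF4 readout; normalized to 0.1 uM dexamethasone (100%), EC50 and efficacy from Hill fits.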
# [5] = target: Peroxisome proliferator-activated receptor delta (Homo sapiens) (UniProt Q03181); assay: qHTS assay for small molecule agonists of peroxisome proliferator-activated receptor delta signaling (AID 588534; calls by dose curve;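 also: 0% = DMSO basal wells and 100% = positive control agonist at 10 µM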)
# Peroxisome proliferator-activated receptor delta (Homo sapiens), sequence (Q03181 whole entry, looked up): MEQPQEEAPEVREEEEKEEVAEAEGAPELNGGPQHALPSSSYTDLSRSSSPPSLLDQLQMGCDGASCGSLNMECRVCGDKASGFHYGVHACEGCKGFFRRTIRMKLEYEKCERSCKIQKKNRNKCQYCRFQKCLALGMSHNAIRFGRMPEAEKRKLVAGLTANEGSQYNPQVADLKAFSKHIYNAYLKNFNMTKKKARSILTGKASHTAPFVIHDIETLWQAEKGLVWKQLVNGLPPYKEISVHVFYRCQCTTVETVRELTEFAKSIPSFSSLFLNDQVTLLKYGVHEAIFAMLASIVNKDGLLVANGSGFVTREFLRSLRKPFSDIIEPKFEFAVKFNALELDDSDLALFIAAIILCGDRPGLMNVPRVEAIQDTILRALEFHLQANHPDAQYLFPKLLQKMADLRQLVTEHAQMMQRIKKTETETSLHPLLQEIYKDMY
# How it was run: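 Titration series tested in agonist mode on beta-lactamase reporter cells; 18 hrs at 37 C after a 5 hr pre-incubation. Readout: CCF4 fluorescence, 2 hrs RT. Hill equation gives EC50 and maximal response.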
# [6] = target: Peroxisome proliferator-activated receptor gamma (Homo sapiens) (UniProt P37231); assay: qHTS assay for small molecule agonists of peroxisome proliferator-activated receptor gamma signaling (AID 588536; active = well fitted curve in the direction sought with a large enough effect in the signal ratio, with a control signal flat, not every such curve was filed as active; the % refers to the signal ratio;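 also: 0% = DMSO basal wells and 100% = rosiglitazone at 2 µM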)
# Peroxisome proliferator-activated receptor gamma (Homo sapiens), sequence (P37231 whole entry, looked up): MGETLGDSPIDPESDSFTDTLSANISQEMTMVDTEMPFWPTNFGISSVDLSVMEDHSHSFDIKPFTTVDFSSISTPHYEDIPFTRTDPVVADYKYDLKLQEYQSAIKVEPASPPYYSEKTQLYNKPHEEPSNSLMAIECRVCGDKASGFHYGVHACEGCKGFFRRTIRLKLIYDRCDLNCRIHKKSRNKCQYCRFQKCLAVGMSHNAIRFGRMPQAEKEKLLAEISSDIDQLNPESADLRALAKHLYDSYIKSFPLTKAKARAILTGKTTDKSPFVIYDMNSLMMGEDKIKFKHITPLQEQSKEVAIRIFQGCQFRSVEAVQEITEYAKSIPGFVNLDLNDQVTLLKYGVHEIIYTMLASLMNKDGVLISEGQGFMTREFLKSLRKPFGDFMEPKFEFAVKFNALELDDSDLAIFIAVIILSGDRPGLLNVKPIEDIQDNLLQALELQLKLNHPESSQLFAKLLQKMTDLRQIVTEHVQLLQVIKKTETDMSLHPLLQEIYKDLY
# How it was run: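 Using GeneBLAzer HEK293 cells, response was quantified by CCF4 fluorescence and normalized between basal DMSO (0%) and rosiglitazone 2 uM (100%); curves yielded half-maximal stimulation concentration and efficacy.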
# [7] = target: Vitamin D3 receptor (Homo sapiens) (UniProt P11473); assay: qHTS assay for small molecule antagonists of vitamin D receptor signaling (AID 588541; calls by dose curve;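 also: receptor activated by calcitriol during compound treatment; series mostly up to about 77 µM; % is scaled to controls: 0 for no effect and ±100 for the full control effect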)
# Vitamin D3 receptor (Homo sapiens), sequence (P11473 whole entry, looked up): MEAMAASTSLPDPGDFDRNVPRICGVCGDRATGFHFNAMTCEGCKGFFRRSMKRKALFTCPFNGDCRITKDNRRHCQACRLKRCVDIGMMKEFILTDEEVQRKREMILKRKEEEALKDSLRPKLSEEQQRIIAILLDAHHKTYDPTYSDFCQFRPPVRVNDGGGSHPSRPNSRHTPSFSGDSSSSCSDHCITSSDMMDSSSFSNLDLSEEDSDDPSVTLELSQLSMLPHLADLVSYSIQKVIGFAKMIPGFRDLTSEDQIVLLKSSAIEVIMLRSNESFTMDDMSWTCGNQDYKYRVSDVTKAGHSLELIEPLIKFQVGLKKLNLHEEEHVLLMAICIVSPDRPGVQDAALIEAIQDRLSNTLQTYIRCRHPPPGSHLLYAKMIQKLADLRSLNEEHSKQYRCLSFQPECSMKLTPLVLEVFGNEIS
# How it was run: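 VDR-UAS-bla HEK293T cells in 2% charcoal-stripped FBS were stimulated with 1-alpha,25-dihydroxyvitamin D3 (3 nM final) plus compound for 16 h at 37 C. The beta-lactamase CCF4 readout was normalized to 50 nM agonist and DMSO, and Hill fits gave IC50.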
# [8] = target: Vitamin D3 receptor (Homo sapiens) (UniProt P11473); assay: qHTS assay for small molecule agonists of vitamin D receptor signaling (AID 588543; calls by dose curve;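 also: 0% = DMSO basal and 100% = reference agonist control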)
# How it was run: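 Reporter cells (HEK293T, VDR-UAS-bla) were seeded in medium with 2% charcoal-stripped serum and incubated 5 h, then compounds in concentration series were added for 16 h at 37 °C. Stimulation was scaled between DMSO basal and 50 nM 1α,25-dihydroxyvitamin D3.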
# [9] = qHTS assay for small molecule agonists of retinoid X receptor alpha signaling (AID 588544); details: HEK293T RXRa-UAS-bla, beta-lactamase reporter, 18 h; 530 nm emission
# [10] = target: Thyroid hormone receptor beta (Homo sapiens) (UniProt P10828); assay: qHTS assay for small molecule agonists of thyroid hormone receptor beta signaling (AID 588545; calls by dose curve;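 also: 0% = DMSO only and 100% = 10 nM T3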)
# Thyroid hormone receptor beta (Homo sapiens), sequence (P10828 whole entry, looked up): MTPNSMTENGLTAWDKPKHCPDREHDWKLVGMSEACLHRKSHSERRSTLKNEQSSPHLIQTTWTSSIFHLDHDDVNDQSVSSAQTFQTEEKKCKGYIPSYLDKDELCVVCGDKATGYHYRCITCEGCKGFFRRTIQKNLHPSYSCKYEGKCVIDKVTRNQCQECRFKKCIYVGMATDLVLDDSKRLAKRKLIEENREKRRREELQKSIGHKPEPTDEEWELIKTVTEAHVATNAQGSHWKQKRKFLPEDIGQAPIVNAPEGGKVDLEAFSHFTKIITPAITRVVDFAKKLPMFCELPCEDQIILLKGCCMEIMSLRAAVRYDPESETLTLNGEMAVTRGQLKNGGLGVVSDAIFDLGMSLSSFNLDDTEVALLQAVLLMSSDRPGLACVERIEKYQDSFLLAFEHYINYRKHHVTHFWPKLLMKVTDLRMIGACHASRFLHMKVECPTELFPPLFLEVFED
# How it was run: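 Efficacy and EC50 values derive from Hill fits of qHTS titration data, normalized to 10 nM T3 and DMSO-only wells. HEK 293 reporter cells were stimulated for 18 hrs at 37 C, with beta-lactamase activity measured by CCF4 fluorescence.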
# [11] = qHTS assay for small molecule antagonists of retinoid X receptor alpha signaling (AID 588546; active = well fitted inhibition curve with a large enough effect in the signal ratio, with a control signal flat, not every such curve was filed as active; the % refers to the signal ratio;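 also: cells stimulated with 9-cis-retinoic acid as agonist; % is scaled to controls: 0 for no effect and ±100 for the full control effect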); details: HEK293T RXRa-UAS-bla, beta-lactamase ratio, antagonist mode; measured here: W530 green channel, cytotoxicity proxy
# How it was run: (§1)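 Beta-lactamase reporter inhibition, read as CCF4 fluorescence ratio (ex 405, em 460/530 nm) after 2 h at RT. HEK293T UAS-bla cells, 2500/well, were stimulated with 9-cis-RA at 500 or 100 nM final alongside test compound for 18 h at 37 C.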
# [12] = target: Retinoic acid receptor RXR-alpha (Homo sapiens) (UniProt P19793); assay: as above; details: HEK293T RXRa-UAS-bla, beta-lactamase ratio, antagonist mode
# Retinoic acid receptor RXR-alpha (Homo sapiens), sequence (P19793 whole entry, looked up): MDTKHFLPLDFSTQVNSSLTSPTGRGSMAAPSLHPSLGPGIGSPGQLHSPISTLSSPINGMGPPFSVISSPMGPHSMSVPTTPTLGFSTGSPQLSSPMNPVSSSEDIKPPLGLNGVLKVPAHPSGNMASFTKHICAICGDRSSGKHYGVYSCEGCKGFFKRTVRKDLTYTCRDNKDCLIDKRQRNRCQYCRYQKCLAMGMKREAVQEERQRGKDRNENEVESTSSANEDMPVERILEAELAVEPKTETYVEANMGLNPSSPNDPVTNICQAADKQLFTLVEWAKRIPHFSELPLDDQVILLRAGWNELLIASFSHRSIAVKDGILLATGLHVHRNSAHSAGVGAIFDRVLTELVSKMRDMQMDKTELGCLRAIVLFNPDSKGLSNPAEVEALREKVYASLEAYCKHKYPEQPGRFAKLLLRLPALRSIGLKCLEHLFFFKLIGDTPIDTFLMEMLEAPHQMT
# How it was run: as §1
# [13] = qHTS assay for small molecule activators of the p53 signaling pathway (AID 651743; active = well fitted activation curve with a large enough effect in the signal ratio, not every such curve was filed as active; the % refers to the signal ratio; also: series mostly up to about 92 µM; % of control where 0% means no effect); details: HCT-116 p53RE-bla, beta-lactamase FRET ratio, 16 h; activation: stronger effect = higher value
# How it was run: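 Reporter: beta-lactamase driven by p53 response elements, stably integrated in HCT-116 cells. Cells seeded at 4,000/well, 5 h preincubation, compound (DMSO) 16 h at 37 C; B/G FRET substrate 2 h RT; fluorescence intensity read.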
# [14] = qHTS assay for small molecule activators of the nuclear factor-kappa B (NF-kB) signaling pathway (AID 651749; active = well fitted activation curve with a large enough effect in the signal ratio; the % refers to the signal ratio; also: series mostly up to about 77 µM; % of control where 0% means no effect); details: NF-kB-bla ME-180 cells, beta-lactamase FRET ratio, 16 h; activation: stronger effect = higher value
# How it was run: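 NF-kB-bla ME-180 cells, 2,000/well; 23 nL compound or DMSO pinned; 16 hr, 37C/5% CO2; beta-lactamase FRET read-out.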
# [15] = qHTS assay for environmental chemicals that activate the Aryl hydrocarbon Receptor (AhR) signaling pathway (AID 651777); details: 1A2-DRE human hepatoma cells, luciferase, 24 h; activation: stronger effect = higher value; also: % of control where 0% means no effect; nearly all actives have a fitted effect of over 15% in size
# How it was run: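 Stable CYP1A2 promoter/DRE-luciferase human hepatoma line treated 24 hr; One-Glo luminescence, 30 min RT.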
# [16] = target: Peroxisome proliferator-activated receptor alpha (Homo sapiens) (UniProt Q07869); assay: qHTS assay for small molecule agonists of the peroxisome proliferator-activated receptor alpha (PPARalpha) signaling pathway (AID 651778); details: PathHunter PPARalpha complementation, chemiluminescence, 6 h; max response: stronger effect = higher value; also: % of control where 0% means no effect
# Peroxisome proliferator-activated receptor alpha (Homo sapiens), sequence (Q07869 whole entry, looked up, the tested form may be a part): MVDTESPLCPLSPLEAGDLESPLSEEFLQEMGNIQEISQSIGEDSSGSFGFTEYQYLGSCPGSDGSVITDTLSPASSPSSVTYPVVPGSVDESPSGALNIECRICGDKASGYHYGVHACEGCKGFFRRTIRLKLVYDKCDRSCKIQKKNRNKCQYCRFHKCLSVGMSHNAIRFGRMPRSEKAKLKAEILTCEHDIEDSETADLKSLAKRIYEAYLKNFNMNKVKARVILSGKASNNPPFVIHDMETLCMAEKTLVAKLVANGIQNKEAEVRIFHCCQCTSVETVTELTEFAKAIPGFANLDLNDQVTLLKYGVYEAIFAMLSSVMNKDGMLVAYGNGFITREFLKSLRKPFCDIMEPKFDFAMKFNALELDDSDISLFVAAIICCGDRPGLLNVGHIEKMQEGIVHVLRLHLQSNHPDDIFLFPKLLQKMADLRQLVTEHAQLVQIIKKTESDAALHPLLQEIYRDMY
# How it was run: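 Enzyme-fragment complementation assay in which ligand-bound PPARalpha translocates and forms an active enzyme that generates chemiluminescence. Cells were plated overnight, exposed to compound for 6 hr at 37 C, and then given detection reagent for 60 min at room temperature.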
# [17] = qHTS assay for small molecule agonists of the antioxidant response element (ARE) signaling pathway measured by Nrf2-dependant transcriptional activity (AID 720636; active = well fitted curve in the direction sought with a large enough effect in the repeat runs; an effect the other way counts as inactive or inconclusive;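 also: HepG2 cells with an ARE-driven luciferase reporter; % of control where 0% means no effect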)
# How it was run: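 Reporter gene assay, HepG2 ARE-luc: 16 hr compound, 37 C, 5% CO2; read-out luciferase luminescence.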
# [18] = qHTS assay for small molecule agonists of the antioxidant response element (ARE) signaling pathway measured by Nrf2-dependant transcriptional activity - cell viability counter screen (AID 720653; active = well fitted curve in the direction sought with a large enough effect in the repeat runs; an effect the other way counts as inactive or inconclusive; also: % is scaled to controls: 0 for no effect and ±100 for the full control effect); details: ARE-bla HepG2 viability, CellTiter-Glo ATP luminescence, 16 h; max response: stronger effect = lower value
# How it was run: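 ARE-bla HepG2 cells treated with compounds for 16 h at 37C; this counter screen measures viability as intracellular ATP by CellTiter-Glo luminescence after 30 min at room temperature.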
# [19] = qHTS assay for cell viability of HEK293 cells (AID 743288); details: ATP luminescence (CellTiter-Glo), 18 h; max response: stronger effect = lower value; also: % is scaled to controls: 0 for no effect and ±100 for the full control effect; nearly all actives have a fitted effect of over 50% in size
# How it was run: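 Viable-cell counts were inferred from luciferase-based ATP content in HEK293 cells seeded at 2,000/well, pre-incubated ≥5 h, then dosed with DMSO-solubilised compounds for 18 h at 37 C.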
# [20] = qHTS assay for cell viability of the p53RE-bla HCT-116 cell line (AID 743292); also: % is scaled to controls: 0 for no effect and ±100 for the full control effect; nearly all actives have a fitted effect of over 55% in size
# How it was run: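 Readout: CellTiter-Glo luminescence after 30 min RT. Treatment: compounds in DMSO, 16 h, 37 C. Cells: CellSensor p53RE-bla HCT-116, 4,000/well, preincubated 5 h.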
smiles,measurement,setting,value
CC1CC[C@@]2(OC1)O[C@@H]1[C@@H](O)[C@H]3C4CC[C@H]5C[C@@H](O[C@@H]6O[C@H](CO)[C@H](O[C@@H]7O[C@H](CO)[C@@H](O)[C@H](O[C@@H]8OC[C@@H](O)[C@H](O)[C@H]8O)[C@H]7O[C@@H]7O[C@H](CO)[C@@H](O)[C@H](O[C@@H]8O[C@H](CO)[C@@H](O)[C@H](O)[C@H]8O)[C@H]7O)[C@H](O)[C@H]6O)[C@H](O)C[C@]5(C)C4CC[C@]3(C)[C@H]1[C@@H]2C (some centres not stated),Potency,[1],inactive
C/C(=N\C(N)=O)N(C)Cc1ccc(Cl)nc1,Potency,[2],inactive
same,Potency,[3],inactive
same,activation,[4],-1.3% (inactive)
same,outcome,[5],inactive
same,Potency,[6],inactive
same,Potency,[7],inactive
same,outcome,[8],inactive
same,max response,[9],-8.24%
same,Potency,[10],inactive
same,max response,[11],-9.48%
same,max response,[12],-3.51% (inactive)
same,activation,[13],-4.92% (inactive)
same,activation,[14],-1.01% (inactive)
same,activation,[15],-0.747% (inactive)
same,max response,[16],-1.45% (inactive)
same,Potency,[17],inactive
same,max response,[18],-7.18% (inactive)
same,max response,[19],0.858% (inactive)
same,Potency,[20],inactive
CN1Cc2c(ccc3c2OCO3)C2C(O)Cc3cc4c(cc3C21)OCO4 (configuration not stated),Potency,[1],12.6 µM (active) and 5.01 µM (active)
CCCC/C(C)=C/[C@@H](NP(=O)(c1ccccc1)c1ccccc1)c1ccccc1,Potency,[1],2.51 µM (active)
COc1nc(C)nc(NC(=O)NS(=O)(=O)c2ccccc2CCC(F)(F)F)n1,Potency,[2],inactive
same,Potency,[3],inactive
same,activation,[4],-2.83% (inactive)
same,Potency,[6],inactive
same,Potency,[7],inactive
same,outcome,[8],inactive
same,max response,[9],-27.4%
same,Potency,[10],inactive
same,max response,[11],-4.25%
same,max response,[12],-8.68% (inactive)
same,activation,[13],1.94% (inactive)
same,activation,[14],-0.385% (inactive)
same,activation,[15],0.656% (inactive)
same,max response,[16],-1.05% (inactive)
same,Potency,[17],inactive
same,max response,[18],3.55% (inactive)
same,max response,[19],0.421% (inactive)
same,Potency,[20],inactive
C=C[C@@H]1C[C@@]1(C)[C@@H](NP(=O)(c1ccccc1)c1ccccc1)c1ccccc1,Potency,[1],10 µM (active)
C=C(C)c1ccccc1,Potency,[1],inactive
same,outcome,[5],inactive
CC(C)[C@]1(NC(=O)[C@@H]2C=C3c4cccc5[nH]cc(c45)C[C@H]3N(C)C2)O[C@@]2(O)C3CCCN3C(=O)[C@H](Cc3ccccc3)N2C1=O (some centres not stated),Potency,[1],1 µM (active)
COc1ccc(CC2NCC(O)C2OC(C)=O)cc1 (configuration not stated),Potency,[1],inactive
COc1cc2c(cc1OC)-c1c(OC)c(OC)c(CO)c3c1C(C2)N(C)CC3 (configuration not stated),Potency,[1],31.6 µM (active)
CC1=CC(=O)C2=C(C)C[C@H](O)[C@H]3[C@H](C)C(=O)O[C@@H]3C12 (some centres not stated),Potency,[1],inactive
COC(=O)[C@@H]1C[C@@]1(C)[C@@H](NP(=O)(c1ccccc1)c1ccccc1)c1ccccc1,Potency,[1],7.94 µM (active)
CCCC1COC(Cn2cncn2)(c2ccc(Cl)cc2Cl)O1 (configuration not stated),Potency,[2],inactive
same,Potency,[3],inactive
same,activation,[4],4.96% (inactive) and -1.29% (inactive)
same,outcome,[5],inactive
same,Potency,[6],inactive
same,Potency,[7],inactive
same,outcome,[8],inactive
same,max response,[9],1.7%
same,Potency,[10],inactive
same,max response,[11],5.44%
same,max response,[12],2.1% (inactive)
same,activation,[13],-6.14% (inactive)
same,activation,[14],-0.905% (inactive) and -2.64% (inactive)
same,max response,[16],-0.724% (inactive) and -0.169% (inactive)
same,Potency,[17],inactive
same,max response,[18],-18.4% (inactive) and -18.3% (inactive)
same,max response,[19],-21.6% (inactive) and -21.9% (inactive)
same,Potency,[20],inactive
CCCC/C=C/[C@@H](NP(=O)(c1ccccc1)c1ccccc1)c1ccccc1OC,Potency,[1],6.31 µM (active)
C[C@]12[C@H](O)CC3C(CC[C@@H]4C[C@@H](O)CC[C@]34C)[C@@]1(O)CC[C@@H]2C1=CC(=O)OC1 (some centres not stated),Potency,[1],inactive
COc1ccc(CC2c3cc(OC)c(OC)cc3CCN2C)cc1OC (configuration not stated),Potency,[1],inactive
C=C(CC1(CNP(=O)(c2ccccc2)c2ccccc2)CC1)c1ccccc1,Potency,[1],3.98 µM (active)
O=c1cccc2n1CC1CC2CN2CCCC[C@H]12 (some centres not stated),Potency,[1],inactive
